The source of these data is publication PMC7862700, “An all-to-all approach to the identification of sequence-specific readers for epigenetic DNA modifications on cytosine”.

What all share (experiment): DAPPL (digital affinity profiling via proximity ligation, sequencing); 10 mM Tris-HCl pH 7.5, 50 mM NaCl, 1 mM DTT, 4% glycerol, room temperature, 30 min; GST-TFs on glutathione beads, 16-mer random dsDNA library, 0.1% formaldehyde crosslink after washing; high values mean tight binding
One test addresses T1, FLI1 (Homo sapiens, UniProt Q01543 1-452).
T1 sequence: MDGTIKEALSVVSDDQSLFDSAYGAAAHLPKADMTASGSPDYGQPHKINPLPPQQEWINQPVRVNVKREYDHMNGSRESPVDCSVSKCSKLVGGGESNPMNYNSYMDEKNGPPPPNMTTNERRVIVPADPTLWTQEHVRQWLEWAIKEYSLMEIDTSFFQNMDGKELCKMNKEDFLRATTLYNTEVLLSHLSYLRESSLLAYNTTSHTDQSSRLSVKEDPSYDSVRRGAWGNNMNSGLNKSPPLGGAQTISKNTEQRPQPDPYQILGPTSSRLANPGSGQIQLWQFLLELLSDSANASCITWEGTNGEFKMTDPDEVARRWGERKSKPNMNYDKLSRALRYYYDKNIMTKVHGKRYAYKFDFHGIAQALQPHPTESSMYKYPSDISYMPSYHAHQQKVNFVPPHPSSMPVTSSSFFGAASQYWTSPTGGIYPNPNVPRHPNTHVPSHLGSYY
Conditions: protein: recombinant; tags: N-terminal GST; dsDNA, one strand shown. Summed up:
(§1)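 Pools were built from human transcription factors expressed in yeast as GST fusions, captured on glutathione beads and DNA-barcoded, along with a tag-only sample. Incubation with 200 nmole of a 16-mer random double-stranded DNA library lasted 30 min at room temperature in Tris/NaCl/DTT/glycerol buffer, and was followed by washing, 0.1% formaldehyde crosslinking, proximity ligation, PCR amplification and Illumina NextSeq500 sequencing. Binding signal is the quotient of each hexamer's read frequency for a factor and its frequency for the tag-only sample.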

A further test deals with T2, ELK1 (Homo sapiens, UniProt P19419 1-428).
T2 sequence: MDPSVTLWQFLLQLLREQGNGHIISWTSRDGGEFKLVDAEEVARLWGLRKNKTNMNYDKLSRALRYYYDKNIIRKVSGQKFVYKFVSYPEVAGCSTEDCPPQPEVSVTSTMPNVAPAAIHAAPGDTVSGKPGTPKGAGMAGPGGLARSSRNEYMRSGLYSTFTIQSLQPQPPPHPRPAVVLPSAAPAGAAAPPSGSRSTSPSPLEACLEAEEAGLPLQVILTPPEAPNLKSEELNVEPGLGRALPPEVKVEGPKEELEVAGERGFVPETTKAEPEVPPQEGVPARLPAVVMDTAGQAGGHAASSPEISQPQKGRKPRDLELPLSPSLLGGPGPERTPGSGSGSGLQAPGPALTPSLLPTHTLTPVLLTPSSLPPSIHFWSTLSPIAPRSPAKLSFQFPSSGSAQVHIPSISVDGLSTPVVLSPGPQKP
Conditions: protein: recombinant; tags: N-terminal GST; dsDNA, one strand shown. Summed up: as §1

For the next test, the target named is T3, GABPA (Homo sapiens, UniProt Q06546 1-454).
T3 sequence: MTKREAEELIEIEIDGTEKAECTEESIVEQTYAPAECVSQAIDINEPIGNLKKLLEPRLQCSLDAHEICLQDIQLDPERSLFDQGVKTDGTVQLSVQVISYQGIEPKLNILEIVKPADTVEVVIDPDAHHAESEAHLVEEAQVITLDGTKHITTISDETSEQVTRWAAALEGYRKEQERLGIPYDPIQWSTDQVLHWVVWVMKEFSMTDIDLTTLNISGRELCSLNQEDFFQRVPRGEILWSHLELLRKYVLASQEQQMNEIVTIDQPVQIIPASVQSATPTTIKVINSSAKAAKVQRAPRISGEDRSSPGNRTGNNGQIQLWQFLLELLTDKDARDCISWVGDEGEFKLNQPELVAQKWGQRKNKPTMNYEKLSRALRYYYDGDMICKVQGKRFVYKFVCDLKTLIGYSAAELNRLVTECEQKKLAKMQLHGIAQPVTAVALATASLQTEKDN
Conditions: protein: recombinant; tags: N-terminal GST; dsDNA, one strand shown. In outline:
as §1

Another test addresses T4, ERG (Homo sapiens, UniProt P11308 1-479).
T4 sequence: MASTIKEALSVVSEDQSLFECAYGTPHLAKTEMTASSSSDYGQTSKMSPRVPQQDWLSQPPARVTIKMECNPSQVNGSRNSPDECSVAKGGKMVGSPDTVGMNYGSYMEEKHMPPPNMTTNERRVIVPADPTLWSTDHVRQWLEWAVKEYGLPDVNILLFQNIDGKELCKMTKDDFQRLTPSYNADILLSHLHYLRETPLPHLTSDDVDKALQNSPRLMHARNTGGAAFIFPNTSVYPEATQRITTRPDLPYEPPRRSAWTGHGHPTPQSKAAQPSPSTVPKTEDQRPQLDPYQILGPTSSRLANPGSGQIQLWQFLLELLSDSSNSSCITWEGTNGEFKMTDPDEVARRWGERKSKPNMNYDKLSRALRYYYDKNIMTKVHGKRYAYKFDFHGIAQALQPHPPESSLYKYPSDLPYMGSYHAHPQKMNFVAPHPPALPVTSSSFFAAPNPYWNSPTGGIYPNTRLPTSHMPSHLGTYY
Conditions: protein: recombinant; tags: N-terminal GST; dsDNA, one strand shown. Summed up:
as §1

For another test, the target named is ELF1 (Homo sapiens, UniProt P32519 1-619). Conditions: protein: recombinant; tags: N-terminal GST; dsDNA, one strand shown. In outline:
as §1

In the next test the target is T5, EHF (Homo sapiens, UniProt Q9NZC4 1-300).
T5 sequence: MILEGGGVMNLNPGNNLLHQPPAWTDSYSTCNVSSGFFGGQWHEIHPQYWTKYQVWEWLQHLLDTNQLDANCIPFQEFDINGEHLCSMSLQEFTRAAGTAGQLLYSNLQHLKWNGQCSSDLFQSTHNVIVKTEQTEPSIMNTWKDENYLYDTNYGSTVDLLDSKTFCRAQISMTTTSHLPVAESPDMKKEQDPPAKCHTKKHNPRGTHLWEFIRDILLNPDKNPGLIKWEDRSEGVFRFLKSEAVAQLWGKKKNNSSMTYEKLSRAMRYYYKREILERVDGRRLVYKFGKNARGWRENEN
Particulars: protein: recombinant; tags: N-terminal GST; dsDNA, one strand shown. Summed up: as §1

A further test concerns the target SPI1 (Homo sapiens, UniProt P17947 1-270). Conditions: protein: recombinant; tags: N-terminal GST; dsDNA, one strand shown. In outline: as §1
The target of a further test is SPIB (Homo sapiens, UniProt Q01892 1-262). Particulars: protein: recombinant; tags: N-terminal GST; dsDNA, one strand shown. Summed up:
as §1

In another test the target is T6, ELK3 (Homo sapiens, UniProt P41970 1-407).
T6 sequence: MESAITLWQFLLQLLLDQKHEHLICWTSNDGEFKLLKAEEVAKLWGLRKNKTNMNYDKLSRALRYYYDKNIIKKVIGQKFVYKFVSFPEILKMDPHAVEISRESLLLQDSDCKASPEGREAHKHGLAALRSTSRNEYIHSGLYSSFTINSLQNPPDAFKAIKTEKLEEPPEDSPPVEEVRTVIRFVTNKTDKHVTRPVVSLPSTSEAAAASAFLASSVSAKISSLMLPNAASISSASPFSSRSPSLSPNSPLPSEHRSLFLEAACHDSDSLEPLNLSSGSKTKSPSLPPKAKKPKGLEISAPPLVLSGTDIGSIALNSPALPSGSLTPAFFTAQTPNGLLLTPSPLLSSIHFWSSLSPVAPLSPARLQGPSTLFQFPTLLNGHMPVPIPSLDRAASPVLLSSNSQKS
Particulars: protein: recombinant; tags: N-terminal GST; dsDNA, one strand shown. In outline:
as §1

For another test, the target named is T7, FEV (Homo sapiens, UniProt Q99581 1-238).
T7 sequence: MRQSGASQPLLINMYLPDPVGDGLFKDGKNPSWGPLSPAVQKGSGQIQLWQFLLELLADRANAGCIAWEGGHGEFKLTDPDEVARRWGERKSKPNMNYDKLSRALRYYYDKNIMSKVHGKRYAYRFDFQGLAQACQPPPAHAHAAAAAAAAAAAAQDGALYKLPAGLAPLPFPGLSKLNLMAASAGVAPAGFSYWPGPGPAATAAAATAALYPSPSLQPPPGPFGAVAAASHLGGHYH
Conditions: protein: recombinant; tags: N-terminal GST; dsDNA, one strand shown. Summed up:
as §1

For the next test, the target named is ETV5 (Homo sapiens, UniProt P41161 1-510). Conditions: protein: recombinant; tags: N-terminal GST; dsDNA, one strand shown. Summed up:
as §1

For the next test, the target named is HSF1 (Homo sapiens, UniProt Q00613 1-529). Particulars: protein: recombinant; tags: N-terminal GST; chain copies: 3; dsDNA, one strand shown. In outline: as §1
Another test deals with T8, SPIC (Homo sapiens, UniProt Q8N5J4 1-248).
T8 sequence: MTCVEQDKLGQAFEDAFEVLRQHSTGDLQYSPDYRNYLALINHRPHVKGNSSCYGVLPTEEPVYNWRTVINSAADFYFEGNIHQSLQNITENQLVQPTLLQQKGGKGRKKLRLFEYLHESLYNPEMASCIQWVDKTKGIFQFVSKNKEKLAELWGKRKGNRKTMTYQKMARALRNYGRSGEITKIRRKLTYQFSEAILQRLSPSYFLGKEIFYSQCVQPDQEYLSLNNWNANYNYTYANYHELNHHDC
Conditions: protein: recombinant; tags: N-terminal GST; dsDNA, one strand shown. Summed up: as §1

In a further test the target is ELF4 (Homo sapiens, UniProt Q99607 1-663). Conditions: protein: recombinant; tags: N-terminal GST; dsDNA, one strand shown. In outline:
as §1

The target of the next test is T9, ELK4 (Homo sapiens, UniProt P28324-2 1-405).
T9 sequence: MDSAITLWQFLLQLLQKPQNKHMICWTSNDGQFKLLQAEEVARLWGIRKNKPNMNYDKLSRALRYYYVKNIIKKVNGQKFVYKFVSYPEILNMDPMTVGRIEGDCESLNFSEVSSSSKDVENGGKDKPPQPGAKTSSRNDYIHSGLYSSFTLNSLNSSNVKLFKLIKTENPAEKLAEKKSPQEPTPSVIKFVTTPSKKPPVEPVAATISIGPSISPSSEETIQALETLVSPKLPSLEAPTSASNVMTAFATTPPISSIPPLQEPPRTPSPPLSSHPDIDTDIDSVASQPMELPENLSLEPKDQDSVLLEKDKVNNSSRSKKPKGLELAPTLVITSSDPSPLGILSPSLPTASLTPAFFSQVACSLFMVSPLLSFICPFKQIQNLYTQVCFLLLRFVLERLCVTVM
Particulars: protein: recombinant; tags: N-terminal GST; dsDNA, one strand shown. In outline:
as §1

Another test has as its target T10, ETV2 (Homo sapiens, UniProt O00321 1-342).
T10 sequence: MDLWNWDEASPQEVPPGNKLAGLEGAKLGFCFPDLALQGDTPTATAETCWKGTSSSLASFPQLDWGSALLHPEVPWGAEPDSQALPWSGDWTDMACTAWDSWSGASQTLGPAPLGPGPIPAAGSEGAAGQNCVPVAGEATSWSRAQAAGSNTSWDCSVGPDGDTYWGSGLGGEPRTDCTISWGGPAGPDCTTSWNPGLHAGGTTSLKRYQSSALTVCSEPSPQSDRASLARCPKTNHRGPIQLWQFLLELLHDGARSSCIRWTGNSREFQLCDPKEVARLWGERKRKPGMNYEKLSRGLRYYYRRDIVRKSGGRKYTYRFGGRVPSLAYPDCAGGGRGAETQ
Conditions: protein: recombinant; tags: N-terminal GST; dsDNA, one strand shown. In outline:
as §1

In the next test the target is T11, ELF3 (Homo sapiens, UniProt P78545 1-371).
T11 sequence: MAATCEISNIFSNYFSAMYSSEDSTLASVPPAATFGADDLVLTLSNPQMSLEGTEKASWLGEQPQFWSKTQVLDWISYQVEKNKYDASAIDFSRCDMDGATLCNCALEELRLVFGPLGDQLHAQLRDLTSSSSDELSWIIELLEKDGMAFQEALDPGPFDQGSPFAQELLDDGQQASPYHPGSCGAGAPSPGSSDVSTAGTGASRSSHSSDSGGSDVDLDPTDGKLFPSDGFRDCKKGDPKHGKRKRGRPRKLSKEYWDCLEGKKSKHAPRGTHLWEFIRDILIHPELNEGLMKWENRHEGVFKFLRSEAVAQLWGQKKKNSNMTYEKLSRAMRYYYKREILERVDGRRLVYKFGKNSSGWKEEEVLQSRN
Conditions: protein: recombinant; tags: N-terminal GST; dsDNA, one strand shown. Summed up:
as §1

In another test the target is CRX (Homo sapiens, UniProt O43186 1-299). Particulars: protein: recombinant; tags: N-terminal GST; dsDNA, one strand shown. In outline: as §1
The next test has as its target ETV1 (Homo sapiens, UniProt P50549 1-477). Conditions: protein: recombinant; tags: N-terminal GST; dsDNA, one strand shown. In outline:
as §1

Sequence of HSF1 (Q00613 whole entry): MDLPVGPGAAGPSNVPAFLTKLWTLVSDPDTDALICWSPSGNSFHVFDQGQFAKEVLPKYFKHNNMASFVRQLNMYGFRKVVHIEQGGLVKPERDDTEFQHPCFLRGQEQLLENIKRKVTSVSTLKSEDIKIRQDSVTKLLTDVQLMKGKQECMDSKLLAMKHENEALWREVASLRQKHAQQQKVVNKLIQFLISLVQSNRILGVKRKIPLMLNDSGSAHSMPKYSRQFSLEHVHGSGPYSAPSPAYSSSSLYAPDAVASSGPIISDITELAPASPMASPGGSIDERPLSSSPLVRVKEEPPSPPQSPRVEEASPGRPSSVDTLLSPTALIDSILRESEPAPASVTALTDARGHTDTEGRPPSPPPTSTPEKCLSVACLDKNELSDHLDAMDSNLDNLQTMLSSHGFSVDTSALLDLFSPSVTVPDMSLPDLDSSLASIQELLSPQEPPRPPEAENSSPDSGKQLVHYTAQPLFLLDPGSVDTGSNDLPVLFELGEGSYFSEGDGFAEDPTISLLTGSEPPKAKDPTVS
Sequence of ELF4 (Q99607 whole entry): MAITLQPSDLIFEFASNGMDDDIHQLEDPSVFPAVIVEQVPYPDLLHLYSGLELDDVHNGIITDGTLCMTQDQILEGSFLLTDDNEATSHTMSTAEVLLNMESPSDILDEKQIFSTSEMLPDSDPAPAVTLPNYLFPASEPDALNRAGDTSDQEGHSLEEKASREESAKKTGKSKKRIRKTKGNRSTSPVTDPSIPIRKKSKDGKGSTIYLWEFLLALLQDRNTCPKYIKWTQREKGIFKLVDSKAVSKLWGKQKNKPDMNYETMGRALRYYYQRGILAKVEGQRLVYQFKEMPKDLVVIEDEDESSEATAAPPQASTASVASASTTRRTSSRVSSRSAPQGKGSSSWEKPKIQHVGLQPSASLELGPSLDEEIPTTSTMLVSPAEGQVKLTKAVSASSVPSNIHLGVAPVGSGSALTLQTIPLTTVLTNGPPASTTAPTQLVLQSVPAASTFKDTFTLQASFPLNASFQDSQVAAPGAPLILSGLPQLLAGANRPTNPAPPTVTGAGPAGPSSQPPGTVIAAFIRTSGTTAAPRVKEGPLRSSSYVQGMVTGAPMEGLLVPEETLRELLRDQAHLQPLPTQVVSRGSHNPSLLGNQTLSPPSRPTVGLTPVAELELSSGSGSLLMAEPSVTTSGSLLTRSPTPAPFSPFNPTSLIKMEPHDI
Sequence of ELF1 (P32519 whole entry): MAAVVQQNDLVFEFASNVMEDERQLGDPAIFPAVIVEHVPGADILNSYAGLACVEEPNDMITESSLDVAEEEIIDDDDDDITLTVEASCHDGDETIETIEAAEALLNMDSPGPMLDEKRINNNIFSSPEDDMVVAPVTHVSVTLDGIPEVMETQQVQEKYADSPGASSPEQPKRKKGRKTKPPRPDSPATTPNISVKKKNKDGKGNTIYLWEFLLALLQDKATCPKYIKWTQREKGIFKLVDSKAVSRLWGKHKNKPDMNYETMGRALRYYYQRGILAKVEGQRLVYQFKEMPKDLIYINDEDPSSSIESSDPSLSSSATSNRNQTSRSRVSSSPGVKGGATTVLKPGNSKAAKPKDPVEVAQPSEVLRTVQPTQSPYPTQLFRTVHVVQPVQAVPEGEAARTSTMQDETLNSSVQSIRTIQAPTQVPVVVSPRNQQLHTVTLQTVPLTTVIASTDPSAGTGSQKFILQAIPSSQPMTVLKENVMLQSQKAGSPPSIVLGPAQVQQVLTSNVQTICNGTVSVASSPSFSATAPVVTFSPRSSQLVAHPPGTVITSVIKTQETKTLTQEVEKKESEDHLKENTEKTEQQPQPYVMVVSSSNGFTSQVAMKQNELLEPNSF
Sequence of CRX (O43186 whole entry): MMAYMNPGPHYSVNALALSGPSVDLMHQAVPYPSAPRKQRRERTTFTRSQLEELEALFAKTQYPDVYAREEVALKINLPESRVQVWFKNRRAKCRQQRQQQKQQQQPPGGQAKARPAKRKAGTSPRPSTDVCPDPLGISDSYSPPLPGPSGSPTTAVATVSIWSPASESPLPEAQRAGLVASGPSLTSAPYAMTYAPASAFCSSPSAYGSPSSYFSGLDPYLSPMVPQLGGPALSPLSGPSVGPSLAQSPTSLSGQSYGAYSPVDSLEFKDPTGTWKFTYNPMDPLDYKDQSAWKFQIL
Sequence of SPIB (Q01892 whole entry): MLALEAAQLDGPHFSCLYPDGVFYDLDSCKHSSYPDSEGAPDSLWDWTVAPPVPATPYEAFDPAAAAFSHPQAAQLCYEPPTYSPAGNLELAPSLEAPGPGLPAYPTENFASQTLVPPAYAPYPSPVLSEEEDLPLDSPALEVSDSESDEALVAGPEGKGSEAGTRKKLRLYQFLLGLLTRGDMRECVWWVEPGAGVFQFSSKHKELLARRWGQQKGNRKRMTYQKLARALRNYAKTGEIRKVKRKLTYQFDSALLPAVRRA
Sequence of ETV1 (P50549 whole entry): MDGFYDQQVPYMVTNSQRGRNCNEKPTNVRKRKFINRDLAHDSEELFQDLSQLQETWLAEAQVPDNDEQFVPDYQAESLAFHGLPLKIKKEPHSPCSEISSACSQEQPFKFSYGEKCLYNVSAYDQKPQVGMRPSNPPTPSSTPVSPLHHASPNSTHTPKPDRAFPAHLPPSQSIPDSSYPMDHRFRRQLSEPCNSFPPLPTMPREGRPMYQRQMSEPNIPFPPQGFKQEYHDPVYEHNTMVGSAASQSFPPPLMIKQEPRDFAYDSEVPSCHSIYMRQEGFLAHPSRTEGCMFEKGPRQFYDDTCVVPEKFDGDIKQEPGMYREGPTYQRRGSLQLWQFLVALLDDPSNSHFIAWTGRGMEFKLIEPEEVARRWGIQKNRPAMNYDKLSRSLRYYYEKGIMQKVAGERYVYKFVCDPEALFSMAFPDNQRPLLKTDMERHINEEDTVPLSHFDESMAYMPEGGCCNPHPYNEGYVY
Sequence of ETV5 (P41161 whole entry): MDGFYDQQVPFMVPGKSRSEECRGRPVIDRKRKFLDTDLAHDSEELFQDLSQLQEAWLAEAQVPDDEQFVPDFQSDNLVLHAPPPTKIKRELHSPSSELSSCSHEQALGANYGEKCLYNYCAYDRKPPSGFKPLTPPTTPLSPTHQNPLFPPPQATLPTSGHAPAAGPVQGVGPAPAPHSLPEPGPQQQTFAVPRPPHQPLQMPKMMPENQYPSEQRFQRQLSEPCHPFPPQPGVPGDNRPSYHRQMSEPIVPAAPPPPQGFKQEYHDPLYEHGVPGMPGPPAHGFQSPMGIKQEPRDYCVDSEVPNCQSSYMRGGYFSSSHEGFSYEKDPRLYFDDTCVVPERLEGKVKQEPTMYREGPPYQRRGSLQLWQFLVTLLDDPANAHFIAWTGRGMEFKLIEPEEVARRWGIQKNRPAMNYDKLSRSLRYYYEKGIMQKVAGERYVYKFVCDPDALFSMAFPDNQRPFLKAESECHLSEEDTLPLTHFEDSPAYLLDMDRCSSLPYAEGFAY

TCCCGC: the binding signal with FLI1 was 1.48 fold enrichment (6-mer frequency, TF over GST control); in the test with ELK1 it was 1.53 fold enrichment (6-mer frequency, TF over GST control); with GABPA, 1.4 fold enrichment (6-mer frequency, TF over GST control); with ERG it was 1.42 fold enrichment (6-mer frequency, TF over GST control); with ELF1, 1.47 fold enrichment (6-mer frequency, TF over GST control); in the test with EHF, 1.52 fold enrichment (6-mer frequency, TF over GST control). The binding signal in the test with SPI1 is 1.37 fold enrichment (6-mer frequency, TF over GST control); in the test with SPIB, 1.48 fold enrichment (6-mer frequency, TF over GST control); in the test with ELK3, 1.46 fold enrichment (6-mer frequency, TF over GST control); in the test with FEV, 1.46 fold enrichment (6-mer frequency, TF over GST control); in the test with ETV5, 1.41 fold enrichment (6-mer frequency, TF over GST control); in the test with HSF1, 1.57 fold enrichment (6-mer frequency, TF over GST control). The binding signal is 1.46 fold enrichment (6-mer frequency, TF over GST control) with SPIC; 1.55 fold enrichment (6-mer frequency, TF over GST control) with ELF4; 1.26 fold enrichment (6-mer frequency, TF over GST control) with ELK4; 1.31 fold enrichment (6-mer frequency, TF over GST control) in the test with ETV2; 1.36 fold enrichment (6-mer frequency, TF over GST control) with ELF3; 1.42 fold enrichment (6-mer frequency, TF over GST control) with CRX. Moreover, in the test with ETV1, the binding signal is 1.5 fold enrichment (6-mer frequency, TF over GST control).
